# Results taken from PubChem BioAssay AID463173 (ICCB-Longwood Screening Facility, Harvard Medical School, 2010).
# The whole screen tested about 52,000 compounds, of which about 1,700 (3.3%) were called active. Many of the other results were omitted from the sample, so actives are more common in it than they were. Unmarked numbers belong to inactive results. No stated cut-off is given here; in the data, active means survival mostly below about 52% (no sharp cut-off); inactive means mostly above about 56%.
# System: Wild type
# Experiment: growth inhibition of S. aureus wild type versus tarO mutant, primary screen, teichoic acid synthesis inhibitors, RN4220, OD600 (AID 463173)
# Conditions: S. aureus RN4220 wild type/DeltatarO growth, OD600, 18 h, active compounds read low, screened at 18.75 µg/mL (by protocol)
row,Compound,survival
1,COc1ccc2c(c1)c1c(c(=O)n(-c3ccccc3C)c(=O)n1C)n2C,81%
2,COc1cccc(-c2cn3ncsc3n2)c1,80%
3,CCCCc1ccc(NC(=O)CSc2nc3ccccc3nc2N2CCCCC2)cc1,41%
4,CCOc1ccc(CCNC(=O)C2CCN(c3ncnc4c3nc3n4CCCCC3)CC2)cc1,119%
5,COc1ccc(-c2nc3ccccc3o2)cc1NC(=O)Cc1ccc(Cl)cc1,68%
6,CCc1ccc(C2c3c(-c4cc(C)ccc4O)n[nH]c3C(=O)N2Cc2cccnc2)cc1 (configuration not stated),74%
7,Cn1c(Cc2cccs2)nnc1SCC(=O)N1CCCc2ccccc21,109%
8,Cc1ccc(C(=O)n2nc(C)c(S(=O)(=O)N3CCOCC3)c2C)cc1,85%
9,Cc1cccn2c(=O)cc(COc3ccc(NC(=O)COc4ccc(F)cc4)cc3)nc12,69%
10,Cc1nn2c(C)c(C(=O)NCc3cccc(Br)c3)cnc2c1-c1ccccc1,53%
11,Cc1c(Cl)cccc1NC(=O)c1cc2nc(-c3ccc4c(c3)OCO4)cc(C(F)(F)F)n2n1,76%
12,CCCc1nn2c(=O)cc(COC(=O)c3ccc(NC(=O)COc4ccc(F)cc4)cc3)nc2s1,10% (active)
13,COC(=O)c1sccc1S(=O)(=O)N(CC(=O)Nc1cc(C)ccc1C)c1ccc(C)c(C)c1,78%
14,CCOc1ccc(NC(=O)c2cnn(-c3ccc(C)c(C)c3)c2C2CCN(C(=O)OC(C)(C)C)CC2)cc1,89%
15,CCCc1oc(C(=O)O)cc1CN1CCOCC1,117%
16,CN1C(=O)CC(=O)N(C)c2cc(S(=O)(=O)N(C)Cc3ccccc3)ccc21,24%
17,CCN(CC)CC(=O)Nc1nc2ccc(OC)cc2s1,103%
18,CS(=O)(=O)N1CCC(N2CCN(Cc3ccc(F)cc3)C(=O)C2=O)CC1,81%
19,CCC(Oc1ccccc1F)C(=O)Nc1cc(-c2ccccc2)no1 (configuration not stated),66%
20,CCN(C(=O)c1cc2c(Cl)nc3ccccc3c2s1)c1cccc(Cl)c1,76%
21,CCn1c(=O)c2cc(C(=O)N(CCN(C)C)Cc3ccccc3)sc2c2ccccc21,75%
22,COc1ccc(C2c3c(n(C)c4ccccc34)C(=O)N2CC(=O)Nc2ccc(F)cc2)cc1 (configuration not stated),81%
23,CC(C)CSc1oc(-c2ccco2)nc1S(=O)(=O)c1ccc(Br)cc1,27% (active)
24,Cc1cccc(-n2c(-c3ccco3)nc3c(cnn3-c3ccccc3C)c2=O)c1,132%
25,Cc1c(-c2ccccc2)c(=O)oc2ccc(OC(=O)N3CCOCC3)cc12,78%

row,Compound,survival
1,O=C(NCCc1ccc(Cl)cc1)c1ccc2c(c1)N(Cc1ccc(F)cc1)C(=O)CS2,10% (active)
2,COc1cc(-c2ccno2)ccc1S(=O)(=O)N1CCN(c2ccccc2)CC1,71%
3,CCC(=O)N1CCN(C(=O)CC)C1c1ccccc1,99%
4,COc1ccc(-c2cc(C(=O)Nc3c(C)n(C)n(-c4ccccc4)c3=O)no2)cc1,73%
5,Cc1c(Cl)cccc1NC(=O)Cn1c(=O)n(Cc2nc(-c3ccccc3)no2)c(=O)c2cc3c(cc21)OCO3,135%
6,O=C(c1cc2ccc3cccnc3c2[nH]1)N1CCN(c2cccc(C(F)(F)F)c2)CC1,-2% (active)
7,Cc1ccc2oc(-c3cc(N=C/C=C/c4ccc5c(c4)OCO5)ccc3O)nc2c1,113%
8,CCc1cccc(C)c1NC(=O)CN1CCCN(Cc2ccccc2Cl)S1(=O)=O,14% (active)
9,CN(C)c1ccc(CNC(=O)CCCn2ccc3cc(S(=O)(=O)N4CCCC4)ccc32)cc1,0% (active)
10,COC(=O)c1ccc(C2c3c(-c4ccc(Br)cc4)n[nH]c3C(=O)N2c2ccc(Cl)cc2)cc1 (configuration not stated),75%
11,COC(=O)c1ccc(Cl)cc1NC(=O)NCCc1c(C)nn(C)c1C,55%
12,Cc1cccc(C(=O)Nc2nc(-c3nnn(-c4cc(F)ccc4F)c3C)ns2)c1,133%
13,CCN(CC)CCNc1ncnc2c1cnn2-c1cc(Cl)ccc1C,98%
14,CCn1c2ccccc2c2cc(NC(=O)COC)ccc21,108%
15,Cc1ccc(Nc2nc3nonc3n3cnnc23)cc1Cl,88%
16,COc1ccc(C2=C(C)C(N3CCC(C(=O)NCc4ccco4)CC3)=NS2(=O)=O)cc1,56%
17,CCc1cccc(NC(=O)CCNS(=O)(=O)c2ccc3c(c2)CCN3C(C)=O)c1,76%
18,COC(=O)c1ccc(NC(=O)C2(S(=O)(=O)c3ccc(C)cc3)CC2)cc1,133%
19,CCc1ccc(-c2nc(CN3CCCC(C(=O)NCc4ccc(C)cc4)C3)c(C)o2)cc1 (configuration not stated),88%
20,COc1ccc(OC)c(CNc2nc3ccc(C)cc3n3nnnc23)c1,85%
21,COc1ccc(CCNC(=O)CN(c2cc(C(F)(F)F)ccc2Cl)S(C)(=O)=O)cc1,68%
22,O=C(CSc1nnc(-c2ccccc2)c(-c2ccccc2)n1)Nc1ccccc1Cl,70%
23,CCCCN(CCCNC(=O)c1cc(Nc2ccc(OC)c(OC)c2)nc2ccccc12)Cc1ccccc1,79%
24,CCOc1cccc2sc(NC(=O)c3ccc(S(=O)(=O)N4CCCCC4C)cc3)nc12 (configuration not stated),10% (active)
25,CN(C(=O)CCc1nc(-c2ccccc2F)no1)c1ccc(Cl)cc1,68%

row,Compound,survival
1,CC1CCN(S(=O)(=O)c2ccc3c(ccn3CC(=O)NCc3ccccc3F)c2)CC1,53%
2,O=C(NCCc1nc2ccccc2n1CCOc1ccc(Cl)cc1)C1CCCCC1,20%
3,COc1cccc(C(=O)Nc2ccccc2-c2nnc(-c3ccc(C(C)(C)C)cc3)o2)c1,71%
4,COc1ccccc1NC(=O)c1cnn(-c2ccccc2)c1-n1cccc1,99%
5,COc1ccc(CNC(=O)c2cc(-c3ccc(C)c(C)c3)n[nH]2)cc1,67%
6,COc1ccccc1NC(=O)c1c(NC(=O)Cc2ccccc2)sc2c1CCC(C(C)(C)C)C2 (configuration not stated),102%
7,CCc1nnc(NC(=O)c2nc(S(=O)(=O)Cc3ccc(C)cc3)ncc2Cl)s1,57%
8,Nc1ccc(N2CCN(c3ncc(C(F)(F)F)cc3Cl)CC2)c(C(F)(F)F)c1,-14% (active)
9,CCc1ccc(NC(=O)Cn2c(=O)n(CC3CCCO3)c(=O)c3cc(OC)c(OC)cc32)cc1 (configuration not stated),68%
10,COC(=O)c1sccc1S(=O)(=O)N(CC(=O)Nc1ccc(C)c(F)c1)c1ccc(C)c(C)c1,-1% (active)
11,COc1cccc(NC(=O)c2cc3c(=O)n(Cc4cccnc4)ccc3nc2C)c1,78%
12,Cc1ccoc1C(=O)Nc1ccccc1C(=O)O,102%
13,CCCn1c2ccccc2c2cnn(CC(=O)NCCc3ccc(S(N)(=O)=O)cc3)c(=O)c21,134%
14,CC1=C(C(=O)NCCc2ccc(Cl)cc2)C2(CCCCC2)OC1=O,73%
15,O=C(Nc1cccc(C(F)(F)F)c1)C1CCN(S(=O)(=O)c2cccs2)CC1,92%
16,CSc1ccc(CCNC(=O)c2cc(C)nc3c2c(C)nn3-c2ccccc2)cc1,124%
17,CCCNC(=O)Cn1c(=O)c2cccn2c2cccnc21,89%
18,C=Cc1ccc(Cn2c(C(=O)OC)cc3sc(C)cc32)cc1,0% (active)
19,CCc1ccc(Cn2c(CNS(=O)(=O)c3ccc(F)c(Cl)c3)nc3cccnc32)cc1,-3% (active)
20,Cc1ccc2nc(Nc3cccc(Cl)c3C)c(-n3nc(C)cc3C)nc2c1,131%
21,CC(C)N(Cc1ccccc1)C(=O)Cn1ncc2c3ccccc3n(Cc3ccccc3)c2c1=O,96%
22,CCn1c(=O)cc(SCC(=O)NCc2ccc(F)cc2Cl)c2ccccc21,91%
23,Cc1ccc(C2=NN(CC(=O)NCCCN(CC(C)C)CC(C)C)C(=O)CC2)cc1,84%
24,Cc1cn2c(=O)cc(COC(=O)c3ccc(NC(=O)COc4ccccc4F)cc3)nc2s1,85%
25,Cc1cc(C)c(Cn2c3ccccc3c3cnn(CC(=O)N4CCCCC4)c(=O)c32)c(C)c1,125%

row,Compound,survival
1,COC(=O)c1cc2oc(C)cc2n1Cc1cccc(Cl)c1,-2% (active)
2,CS(=O)(=O)CC[C@@H](C(=O)NCCc1ccccc1)N1Cc2ccccc2C1=O,90%
3,CCCCc1nc2c(nnn2Cc2ccccc2)c(=O)[nH]1,104%
4,CC(C)CCNc1ccc(-c2ccc(Cl)cc2)nn1,106%
5,O=C(NCc1ccc(Cl)cc1)C(=O)NCC(c1cccs1)S(=O)(=O)c1ccc(Cl)cc1 (configuration not stated),58%
6,CCOC(=O)c1c(C)[nH]c(C)c1S(=O)(=O)N1CCC(C(=O)NCc2ccc(F)cc2)CC1,1% (active)
7,CCc1ccc2ncc3c(-c4ccccc4)nn(-c4ccccc4)c3c2c1,7% (active)
8,CN1C(N)=NC(=O)C1(CO)CO,104%
9,Cc1ccccc1NS(=O)(=O)c1ccc2[nH]cc(C(=O)NC3CCCCC3)c(=O)c2c1,80%
10,COCCNC(=O)CCCN1C(=O)CCn2nc(-c3cccn3C)cc21,68%
11,COc1ccc2c(c1)c1c(c(=O)n(-c3cccc(C)c3)c(=O)n1CC(=O)N1CCCC1)n2C,82%
12,COc1ccc(OCC(=O)Nc2cc(-c3nc4ccccc4o3)ccc2Cl)cc1,104%
13,Cc1ccc(N2CCN(C(=O)c3cn(C)c4ccc(S(=O)(=O)N5CCCC5)cc4c3=O)CC2C)cc1 (configuration not stated),134%
14,Cc1nc2nc(SCC(=O)NCCc3ccc(Cl)cc3)nn2c(C)c1Cc1ccccc1Cl,80%
15,CCN(C(=O)Cn1c(C(=O)OC)cc2oc3ccccc3c21)c1cccc(C)c1,24% (active)
16,COc1ccc(N=Nc2c(N)n[nH]c2N)cc1,2% (active)
17,COc1cccc(NC(=O)N(Cc2cn(C)c3ccccc23)C2CCCCCC2)c1,0% (active)
18,COc1ccc(OC)c(C2Nc3c(C)cc(C)cc3-c3cc(C)nn32)c1 (configuration not stated),-14% (active)
19,CSc1nc2ccc(S(=O)(=O)N3CCCCC3)cc2s1,105%
20,NC(=O)C1CCN(C(=O)CSc2nc(O)cc(=O)[nH]2)CC1,97%
21,CC(NC(=O)c1ccccc1)c1n[nH]c(=S)n1C (configuration not stated),109%
22,CCN(CC)c1ccc(NC(=O)CN2C(=O)c3cccnc3Oc3ccccc32)c(C)c1,135%
